A selection: hits, their analogues and other compounds. The true share with any hit is near 1.2%.
beta cell repl: MIN6 beta-cell proliferation induction. 0.29% of 330,000 active. proliferation, % at 10 µM. MIN6 cells proliferation, ATPlite luminescence, 48 h; cells starved in 0.2% serum; 100% = growth in 10% serum;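 active = compounds whose signal lies at least 3.5 SD above the mean of all wells on their plate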
NTR1 agonist: NTR1 (human) agonism. AID 493036. 0.17% of 330,000 active. P30989. NTR1-U2OS beta-arrestin-GFP spot imaging, agonist mode. activation, % at 20 µM;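 active = activation at or above 40% of the spot to cytoplasm intensity ratio, with at least 20 cells analyzed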
Platelet DG rel: platelet dense granule release activity; human platelet-rich plasma, SFLLRN dense granule ATP release, luminescence; inhibition, %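 (compounds screened at 7.5 µM in platelet-rich plasma)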; 0.22% of 300,000 active;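 active = mean replicate score, as percent of positive control, at or above 50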
GRK2 aptamer HTS: inhibitors of human GRK2 displacing RNA aptamer. bead flow cytometry, FAM-aptamer displacement from GRK2. inhibition of aptamer binding, % at 10 µM. 0.59% of 330,000 active;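 active = inhibition of aptamer binding above 40%, roughly 3 SD of noise, on plates passing a quality check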;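 also: median bead fluorescence of bound FAM aptamer so fluorescent compounds give negative values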
Target sequence (P25098 whole entry, looked up): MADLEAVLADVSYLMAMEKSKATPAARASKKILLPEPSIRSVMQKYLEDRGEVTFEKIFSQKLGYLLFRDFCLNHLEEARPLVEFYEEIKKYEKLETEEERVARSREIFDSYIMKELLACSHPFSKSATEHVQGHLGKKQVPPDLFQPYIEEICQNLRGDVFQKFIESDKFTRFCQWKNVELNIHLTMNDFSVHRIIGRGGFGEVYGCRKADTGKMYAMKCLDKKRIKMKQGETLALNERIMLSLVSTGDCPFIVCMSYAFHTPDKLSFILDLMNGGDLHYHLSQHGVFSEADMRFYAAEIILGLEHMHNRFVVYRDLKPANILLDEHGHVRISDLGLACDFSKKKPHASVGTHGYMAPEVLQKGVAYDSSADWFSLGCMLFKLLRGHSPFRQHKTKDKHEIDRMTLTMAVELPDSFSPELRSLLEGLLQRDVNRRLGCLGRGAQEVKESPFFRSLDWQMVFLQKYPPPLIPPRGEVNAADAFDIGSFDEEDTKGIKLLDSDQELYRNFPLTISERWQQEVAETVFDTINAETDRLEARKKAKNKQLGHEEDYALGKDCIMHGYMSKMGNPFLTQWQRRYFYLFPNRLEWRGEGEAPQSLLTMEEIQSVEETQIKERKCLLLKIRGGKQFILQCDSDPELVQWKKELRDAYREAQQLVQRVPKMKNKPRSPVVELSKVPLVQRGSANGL
GRK2 inh confirm: human GRK2 inhibition confirmation, cherry pick 1. shares compounds with GRK2 aptamer HTS. bead-bound GRK2, FAM-aptamer displacement, flow cytometry. aptamer displacement, % at 10 µM. 4% of 2,000 active;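 active = aptamer displacement above 40%, near three times the noise of non-fluorescent compounds, on plates passing quality checks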;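 also: negative values mostly reflect intrinsic compound fluorescence rather than true enhancement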
Aptamer quench: fluorescent aptamer quenching in GRK2 counter-screen dose response. shares compounds with GRK2 aptamer HTS. Fluorescent RNA aptamer beads, flow cytometry; hits give high values. fluorescence change (kMESF span), kMESF (concentration not given with the values). 110 tested, under 10 active;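 active = compounds whose bead fluorescence drops by more than 37 kMESF across the dose range, marking them as dye quenchers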
FAM quench CP1: counter-screen for GRK2 aptamer inhibitors: fluorescent aptamer quenchers; shares compounds with GRK2 aptamer HTS; Carboxyfluorescein RNA aptamer on beads, flow cytometry quenching; hits give low values; fluorescence response (% of DMSO), % at 10 µM; 2,000 tested, under 10 active; AID 504580;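 active = compounds that quench the bead-bound fluorescent RNA probe, cutting fluorescence to under half of the solvent control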;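 also: counterscreen run without GRK2 so only probe quenching by compound is measured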
GRK2 CP2: human GRK2 inhibition confirmation, cherry pick 2; AID 504782; 360 tested, under 10 active; bead-bound GRK2, FAM-aptamer displacement, flow cytometry; shares compounds with GRK2 aptamer HTS; inhibition of aptamer binding, % at 10 µM;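 active = inhibition of aptamer binding above 40%, about triple the noise seen with nonglowing compounds, on plates passing quality control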;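 also: negative values mostly come from compounds that fluoresce themselves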
FAM quench SP: aptamer fluorescence quenching in GRK2 counter-screen | shares compounds with GRK2 aptamer HTS | carboxyfluorescein RNA aptamer beads, flow cytometry quenching; hits give low values | fluorescence response vs DMSO, % at 10 µM | 360 tested, under 10 active;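 active = response vs DMSO under 50%, meaning signal dropped by over half, treated as fluorescence quencher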;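 also: labelled aptamer on streptavidin beads without GRK2 as a quench counter-screen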
Numbers stand for hits; - = inactive; . = not tested or not shown.

SMILES	beta cell repl	NTR1 agonist	Platelet DG rel	GRK2 aptamer HTS	GRK2 inh confirm	FAM quench CP1	others
CSc1ccc(CN2CCN(C(C)C)C(CCO)C2)cc1 (configuration not stated)	-	-	-	91.0	-	-
O=C(CSc1nncn1-c1cccnc1)Nc1cccc(C(F)(F)F)c1	-	-	-	-	.	.
O=C(O)c1c2c(nc3ccc(S(=O)(=O)N4CCC(C(=O)N5CCCCC5)CC4)cc13)CCCC2	-	-	.	84.0	-	-
O=C1NC(=O)/C(=C\c2ccc(Br)o2)S1	-	-	-	90.0	-	-
COc1cccc(NS(=O)(=O)NC(=O)c2c(C)[nH]c3ccccc23)c1	-	-	-	-	.	.
CCc1ccc(NC(=O)N(C2CCC(C)CC2)C2CCN(C(C)=O)CC2)cc1 (configuration not stated)	-	-	-	57.0	-	-
Cc1cc(C(=O)N2CCCC(Nc3ccc(F)cc3)C2)c(C)o1 (configuration not stated)	-	-	-	-	.	.
COc1ccc(Cl)cc1NC(=O)C(C)OC(=O)C1=NNC(=O)CC1 (configuration not stated)	-	-	.	-	.	.
CC12CCC(=O)N1C(C(=O)Nc1nc(-c3cc(F)ccc3F)cs1)CS2 (configuration not stated)	-	-	-	-	.	.
CCOc1ccc(NC(=O)c2ccccc2C(=O)c2ccccc2)cc1OCC	-	-	-	-	.	.
O=C(C1CCN(c2ccc(N3CCOCC3)nn2)CC1)N1CCc2ccccc2C1	-	-	-	-	-	-
O=C(O)/C=C\C(=O)Nc1ccc(N2CCN(c3ccc(F)cc3)CC2)cc1	-	-	-	-	.	.
Cc1cccc2c1c(N=NC(N)=S)c(O)n2C1OC(CO)C(O)C(O)C1O (configuration not stated)	-	-	-	-	.	.
CCOC(=O)C(=CNc1cccc(C)c1C)C(=O)OCC	-	-	-	-	.	.
O=C(NCc1ccc2c(c1)OCO2)c1ccc(CSCc2ccc(Cl)cc2)o1	-	-	-	51	.	.	GRK2 CP2=-;FAM quench SP=-
COc1ccc(C(=O)C2CCCN(C(=O)C3=CCCC3)C2)c(C)c1 (configuration not stated)	-	-	-	-	.	.
COc1ccc(CCNC(=O)C(=O)NCC2OCCN2C(=O)c2ccc(Cl)cc2)cc1OC (configuration not stated)	-	-	-	-	.	.
CCc1ccc(NC(=O)N(CCCOC(C)C)C2CCN(C(C)=O)CC2)cc1	-	-	-	-	.	.
CC1Cc2nc(SCC(=O)N3CCCC3)n(C)c(=O)c2S1 (configuration not stated)	-	-	-	100.0	-	-
O=S(=O)(O)c1cc(O)c2c(O)c(N=Nc3cc(Cl)ccc3O)c(S(=O)(=O)O)cc2c1	-	-	-	99.0	70.0	-	Aptamer quench=-
O=C(CS(=O)(=O)c1ccc(F)cc1)Nc1nccs1	-	-	-	-	.	.
CCOC(=O)c1c(NC(=O)CSc2nc3ccccc3o2)sc(C(C)=O)c1C	-	-	-	51.0	-	-
CC(C)OCCCNc1ncc2c(n1)CC(c1cccs1)CC2=O (configuration not stated)	-	-	-	-	.	.
COc1cc(S(=O)(=O)n2cnc3ccccc32)ccc1Br	-	-	-	62.0	-	-
CP(C)(=O)CCP(=O)(c1ccccc1)c1ccccc1	-	-	-	-	.	.
SMILES	beta cell repl	NTR1 agonist	Platelet DG rel	GRK2 aptamer HTS	GRK2 inh confirm	FAM quench CP1	others
COc1ccc(S(=O)(=O)NCc2cc(=O)n(C)c(=O)n2C)cc1C	-	-	-	-	.	.
Cc1ccc(-c2onc3ccc(C=O)cc23)cc1	-	-	-	45.0	-	-
CC1CCCN(S(=O)(=O)c2ccc(NC(=O)C3CC(=O)N(c4ccccc4)C3)cc2)C1 (configuration not stated)	-	-	-	100.0	-	-
Cc1c(N2C(=O)c3ccc4c5c(ccc(c35)C2=O)CC4)c(=O)n(-c2ccccc2)n1C	-	-	-	46.0	-	-
CC(C)c1ccc(S(=O)(=O)N2CCN(C(=O)c3cc([N+](=O)[O-])ccc3N3CCOCC3)CC2)cc1	-	-	-	-	.	.
Cc1cnc(NC(=O)Cc2c[nH]c3ccccc23)s1	-	-	-	51.0	-	-
CC(NC(=O)COc1ccc(Oc2ccccc2)cc1)C(=O)O (configuration not stated)	-	-	-	52.0	-	-
COc1ccc(OC)c(S(=O)(=O)N2CCN(c3c(C)cccc3C)CC2)c1	-	-	-	95.0	-	-
COc1ccc(-c2cn3c(C)c(C(=O)N4CCN(c5ccccc5F)CC4)sc3n2)cc1	-	-	-	-	.	.
COc1ccccc1C(=O)COC(=O)c1cc([N+](=O)[O-])ccc1N1CCOCC1	-	-	.	-	.	.
O=C(CCC1CCCC1)N1CCN(C(=O)C2CC2)CC1	-	-	-	-	.	.
Cc1ccc(C(=O)Nc2cccc(C(=O)NCc3ccco3)c2)cc1	-	-	-	-	-	-	Aptamer quench=-
O=C(O)C1C2C=CC(O2)C1C(=O)Nc1ccc2c(c1)OCCO2 (configuration not stated)	-	-	-	-	.	.
COC(=O)[C@H](Cc1ccccc1)NC(=O)N1CCN(Cc2ccccc2)CC1	-	-	-	-	.	.
O=C(NC1CC1)c1cc(=S)[nH]c2ccccc12	-	-	.	-	-	-
Nc1ncnc2c1ncn2[C@H]1C[C@H](O)[C@@H](CO)O1	-	-	.	-	.	.
COCC(=O)N1CCC(n2nccc2NC(=O)CCOc2ccccc2)CC1	-	-	-	-	.	.
N#C/C(=C\c1c(N2CCC(C(N)=O)CC2)nc2ccccn2c1=O)S(=O)(=O)c1ccc(Cl)cc1	-	-	-	41.0	-	-
Cc1ccc(N(CC(=O)NCC2CCCO2)C(=O)Cn2nnc(-c3cccs3)n2)cc1 (configuration not stated)	-	-	-	-	.	.
COc1ccc(-c2cn3c(C)c(C(=O)N4CCCc5ccccc54)sc3n2)cc1	-	-	-	81.0	-	-
O=C(CSc1nc2[nH]ncc2c(=O)[nH]1)Nc1ccc(OC(F)(F)F)cc1	-	-	-	65.0	-	-
CCCCCCN1C=CC(=C2C(=O)c3ccccc3C2=O)C=C1	-	-	-	-	.	.

Compound activity from PubChem BioAssay.
